Rab9 promoter act – activators of Rab9 promoter. Potency, µM (doses to about 9.22 µM), for inactives: at the top dose activation, negative = inhibition, usual class: activators. AID 485297. hit rate 2.8% among 320,000. Huh7 Rab9 promoter-luciferase reporter, luminescence, 24 h; further: % of control where 0% means no effect; nearly all actives have a fitted effect of over 60% in size
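Luminescence read-out: Huh7 cells stably expressing Rab9-luciferase, treated 24 h with compound at 37 °C, then lysed with luciferase reagent for 10 min at ambient before reading.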
SMN2 splice up – enhancers of SMN2 splice variant expression | AID 1458 | Potency, µM (series often up to 46.1 µM), for the others: at the top dose activity change, positive = activation, most hits filed as activators | HEK293 SMN2-luciferase splicing reporter, luminescence, 30-36 h | hit rate 2.8% among 210,000; further: % of control where 0% means no effect; nearly all actives have a fitted effect of over 55% in size
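HEK293 cells carry an SMN2 […]–luciferase reporter in which exon 7 inclusion puts luciferase in frame. Cells were plated 10-12 h before compound addition, then incubated 30-36 h at 37C. ONE-Glo luminescence was read; sodium butyrate at 4.5 mM final served as control.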
ELG1 genotoxic – genotoxicity induction in ELG1-luciferase HEK293T cells. HEK293T ELG1-luciferase reporter, luminescence, 16 h. Potency, µM (top dose mostly 46 µM), for inactives: top-dose activity change, positive = activation, actives largely listed as activators. hit rate 1.3% among 330,000. AID 504466; further: % of control where 0% means no effect; nearly all actives have a fitted effect of over 60% in size
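Step 1: seed 2,000 HEK293T ELG1-luciferase cells per well. Step 2: add compound or DMSO, incubate 16 hr at 37 °C. Step 3: ONE-Glo, 30 min at room temperature, read luminescence.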
FLuc counter – firefly luciferase modulation, counter-screen for miR-21 project; purified FLuc, Km substrates, luminescence inhibition; Potency, µM (titrated, usually from 57.5 µM), for inactives: at the top dose activity change, negative = inhibition, actives largely listed as inhibitors; hit rate 6.9% among 360,000; AID 588342;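 further: plate controls were vehicle for no effect and reference inhibitor for full effect; nearly all actives have a fitted effect of over 55% in size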
Target sequence (P08659 whole entry, looked up): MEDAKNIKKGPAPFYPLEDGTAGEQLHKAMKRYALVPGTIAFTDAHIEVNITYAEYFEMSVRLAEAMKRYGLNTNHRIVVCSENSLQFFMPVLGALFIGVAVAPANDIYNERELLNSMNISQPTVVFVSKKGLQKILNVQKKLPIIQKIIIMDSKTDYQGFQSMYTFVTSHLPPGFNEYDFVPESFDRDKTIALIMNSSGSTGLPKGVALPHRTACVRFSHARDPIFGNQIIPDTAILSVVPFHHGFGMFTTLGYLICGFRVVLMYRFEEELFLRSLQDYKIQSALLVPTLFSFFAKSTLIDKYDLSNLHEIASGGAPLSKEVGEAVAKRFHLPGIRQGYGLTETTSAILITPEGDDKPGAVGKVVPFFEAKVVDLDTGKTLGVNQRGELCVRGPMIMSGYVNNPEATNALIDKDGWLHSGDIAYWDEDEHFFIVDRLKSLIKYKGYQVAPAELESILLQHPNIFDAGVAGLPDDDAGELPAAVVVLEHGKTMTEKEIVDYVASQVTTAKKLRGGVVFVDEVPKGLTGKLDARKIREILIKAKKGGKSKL
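Purified P. pyralis luciferase, 10 nM final, with Km-level 10 uM D-luciferin and 10 uM ATP in 50 mM Tris acetate pH 7.5, 10 mM Mg acetate, 0.01% Tween-20, 0.05% BSA; 6-point qHTS titration about 60 µM downward; luminescence read.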
KinaseGlo FLuc – counter-screen: inhibitors of Kinase-Glo firefly luciferase; Q27757; hit rate 0.28% among 200,000; AID 1379; Kinase-Glo luciferase, ATP luminescence, 8 min; Potency, µM (titrated, usually from 38.3 µM), without a hit: top-dose activity change, negative = inhibition, hits mostly inhibitors; further: on the % scale 0 is the no-effect control and ±100 the full control effect; nearly all actives have a fitted effect of over 60% in size
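Kinase-Glo luciferase light output from ATP and luciferin was measured with 10 uM ATP, within the enzyme's linear range. Buffer: 50 mM imidazole pH 7.2, 50 mM KCl, 7 mM MgCl2, 0.01% Tween 20, 0.05% BSA; luminescence read after 8 min at ambient temperature.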
NPC1 prom act – NPC1 promoter activation | Huh7 NPC1 promoter luciferase reporter, 24 h | Potency, µM (series often up to 9.22 µM), for inactives: at the highest dose activation, usual class: activators | hit rate 2.4% among 320,000 | AID 485313; further: % of control where 0% means no effect; nearly all actives have a fitted effect of over 60% in size
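Luciferase expression driven by the NPC1 promoter was measured in stably transfected Huh7 cells after a 24 h compound incubation, using a luciferase reagent and a luminescence read.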
* = called active by the depositor; ? = inconclusive; . = no result shown; [ ] = remark or other dose. This is a sample that favours compounds with a hit; in the whole collection about 7.4% have one here. The call rests on the fitted dose curve; in most records, active means well fitted curve in the direction sought with a large enough effect; inconclusive means small, poorly fitted or top-dose-only effect, or another doubt; inactive means no such curve, though single readings can be large; an effect the other way counts as inactive or inconclusive. Potency means the concentration at half of the fitted maximal effect.

SMILES	Rab9 promoter act	SMN2 splice up	ELG1 genotoxic	FLuc counter	KinaseGlo FLuc	NPC1 prom act
c1ccc(-c2noc(-c3ccccc3-c3ccccc3)n2)cc1	-5%	-11%	0%	-14%	-3%	-2%
COc1ccc(N2C(=O)/C(=C/c3cccs3)NC2=S)cc1	0%	?	4%	?	3%	0%
CC1(C)C=Cc2cc3ccc(=O)oc3cc2O1	?	14µM*	?	11µM*	-2%	?
CCn1c(SCC(=O)Nc2ccc3[nH]c(=O)[nH]c3c2)nc2ccccc21	-3%	.	4%	2%	.	-1%
Cc1ccc(NCCC(=O)c2cccs2)cc1Cl	1%	5%	21µM*	?	-3%	8%
CCCCc1ccc(NC(=S)Nc2cccnc2)cc1	0%	-15%	0%	1%	3%	0%
N/C(=N\OC(=O)c1ccc2ccccc2c1)c1ccccn1	?	?	0.58µM*	0.15µM*	11µM*	?
O=C(CCN1C(=O)/C(=C\c2ccccc2F)SC1=S)Nc1ccc(C(=O)O)c(O)c1	1%	.	3%	5.4µM*	.	-4%
O=C(O)c1ccc(S(=O)(=O)N[C@H](Cc2ccc(C(F)(F)F)cc2)C(=O)O)cc1	-1%	.	.	3%	.	-2%
O=C(CSc1nnc(-c2cccs2)o1)c1cccs1	2.8µM*	-2%	?	9.5µM*	-5%	1.6µM*
COc1cc(OC)cc(C(=O)Nc2ccc(S(=O)(=O)Nc3onc(C)c3C)cc2)c1	.	5%	.	?	.	.
Cc1onc(-c2ccccc2)c1C(=O)Nc1nc(-c2ccccc2)cs1	?	?	?	19µM*	-5%	12%
CCN(CC)c1ccc(C=C2C(=O)OC(c3ccccc3)OC2=O)cc1 (stereo not given)	-1%	-3%	-9%	12µM*	-1%	-2%
COc1ccc(CCC(=O)Nc2nc3ccccc3[nH]2)cc1OC	12%	9%	11%	1%	-1%	8%
CC(=O)c1ccc(-c2nnc(CCC(=O)N3CCCC(C(=O)CC(C)C)C3)o2)s1 (stereo not given)	3.5µM*	.	?	19µM*	.	4.5µM*
CCOc1ccccc1-n1nnc(-c2nsc(NC(=O)c3ccc(C)cc3)n2)c1C	.	.	.	-1%	.	.
NNc1ncnc2c1cnn2-c1ccccc1	0%	-11%	-8%	?	-4%	10%
COc1ccc(C(=O)NCCSc2ccccc2)cc1	0.35µM*	2.8µM*	2.6µM*	1.5µM*	-9%	0.35µM*
CCCN1C(=O)c2[nH]nc(-c3ccccc3O)c2C1c1cccc(OCc2ccccc2)c1 (stereo not given)	.	11%	.	3%	.	.
Cc1ccc(C(C2C(=O)CC(C)(C)CC2=O)C2C(=O)CC(C)(C)CC2=O)s1	0%	-2%	4%	21µM*	-1%	1%
COc1ccccc1/C=C/C(=O)N1CCC(c2ccccc2)C1 (stereo not given)	?	13µM*	?	9.5µM*	-2%	?
Cc1cc(N2CCOCC2)ccc1/C=C1\SC(=O)N(C(C)C)C1=O	1.4µM*	20%	?	3.8µM*	-7%	1.4µM*
CCCSc1ncc(Cl)c(C(=O)N2CCN(c3ccc(OC)cc3)CC2)n1	.	-33%	.	-12%	.	.
COC(=O)c1sc(NC(=O)c2ccoc2C)nc1C	?	22µM*	?	?	7.9µM*	29%
CCOC(=O)C1CCN(c2nc(C)cc(C)c2C#N)CC1	-2%	-1%	-1%	3%	1%	-2%
SMILES	Rab9 promoter act	SMN2 splice up	ELG1 genotoxic	FLuc counter	KinaseGlo FLuc	NPC1 prom act
COc1cccc(C(=O)n2nc(-c3ccco3)nc2NCc2cccs2)c1	.	21%	.	-14%	.	.
CCCc1nnc(NC(=O)c2cc(=O)c3ccccc3o2)s1	.	3%	.	?	.	.
CCOC(=O)c1ccc(NC(=S)Nc2ccccn2)cc1	25%	12%	15µM*	-19%	0%	?
O=C(CSCc1ccccc1)N1CCN(c2ccccc2)CC1	?	13µM*	?	24µM*	0%	?
CCCCC1=CC2=C(c3ccco3)C(=O)C(C)(OC(=O)c3cccs3)C(=O)C2=CO1 (stereo not given)	.	-1%	.	.	-1%	.
COCC(C)NC(=O)CCc1nnc(C2(c3ccc(Cl)cc3)CCC2)o1 (stereo not given)	?	.	?	24µM*	.	22%
CCCNC(=O)c1c(NC(=O)c2ccccc2)sc2c1CCC(C(C)(C)C)C2 (stereo not given)	.	16%	.	-3%	.	.
Fc1cccc(Cc2noc(CN3CCCCC3c3ccccn3)n2)c1 (stereo not given)	?	.	?	24µM*	0%	?
Cc1ccc(NC(=O)Nc2ccc3c(c2)OCO3)c(OC(F)F)c1	3.5µM*	.	?	4.8µM*	.	2µM*
N/C(=N\OC(=O)/C=C/c1ccccc1)c1ccccn1	2.5µM*	13µM*	4.1µM*	0.67µM*	11µM*	?
O=C(c1ccc(F)cc1)n1nc(-c2ccccc2)nc1NCc1ccco1	.	17%	.	0%	.	.
CCc1cc2c(=O)n(CC(C)C)cnc2s1	?	14µM*	-1%	?	-2%	?
O=c1[nH]c(-c2ccc(-c3cccc(Cl)c3)o2)nc2ccccc12	.	.	2.6µM*	.	.	.
O=P(c1ccccc1)(c1ccccc1)C(O)c1ccccn1 (stereo not given)	1%	.	0%	0%	.	6%
COc1ccc(CC(=O)Nc2cccc(-c3nnc(-c4cccc(C)c4)o3)c2)cc1OC	-15%	-126%	-41%	?	1%	0%
Cc1ccn2cc(-c3cccc(S(=O)(=O)N4CCCCC4)c3)nc2c1	-1%	.	-5%	19µM*	.	-6%
CCOc1ccc(OCC)c(NC(=O)c2cc(S(=O)(=O)N3CCCC3)cn2C)c1	.	.	.	-6%	.	.
O=C(Nc1ccccc1)c1nc2ccccc2s1	2.5µM*	3.2µM*	2.9µM*	1.1µM*	?	2.8µM*
O=S(=O)(NCc1csc(-c2ccccc2)n1)c1ccccc1	.	-6%	.	-17%	.	.
COc1cc(NC(=O)c2nc3ccccc3n(C)c2=O)cc(OC)c1OC	.	-2%	.	-20%	.	.
COc1cccc(NC(=O)CSc2nnc(NC(=O)NC3CCCCC3)s2)c1	.	.	.	1.5µM*	.	.
COc1cccc(/C=C/C(=O)Nc2ccc3c(c2)OCCO3)c1OC	0.4µM*	2.8µM*	1.3µM*	0.76µM*	-8%	0.4µM*
CSCCC(NC(=O)OC(C)(C)C)C(=O)Oc1ccc2c(=O)c(-c3ccc4c(c3)OCCO4)coc2c1 (stereo not given)	0.79µM*	18µM*	?	11µM*	0%	1.4µM*
CCCCOc1ccc(-c2nnn(CCC(=O)N3CCOCC3)n2)cc1	?	-20%	?	12µM*	-2%	?
C=CCn1c(C)cc(C(=O)COC(=O)CNC(=O)c2ccccc2)c1C	-6%	-23%	14%	13µM*	-2%	-1%
COc1ccc2c(Cl)c(C(N)=O)sc2c1	21%	16%	-3%	15µM*	-1%	13%
COc1ccc2c(c1OC)C(=O)N1N=C(c3ccc(Cl)cc3)CC21 (stereo not given)	0%	-12%	-1%	?	-3%	-3%

Assay outcomes from PubChem BioAssay.
